Data on 7 compounds can be found in PubChem BioAssay (NCI).

Some test systems named below: NCI-H23 lung; NCI-H226 lung; NCI-H322M lung; HOP-62 NSCLC; NCI-H460 lung; HOP-92 NSCLC; NCI-H522 lung; A549/ATCC NSCLC; 786-0 renal; COLO 205 colon; DU-145 prostate; K-562 leukemia; MALME-3M melanoma; MDA-MB-231 breast; RXF 393 renal; SF-268 CNS; SF-295 CNS; SF-539 CNS; UACC-257 melanoma; M14 melanoma.
What all share (experiment): NCI-60 one-dose screen, 48 h (100 = growth as untreated, 0 = no growth, -100 = all killed)
Holding throughout (conditions): 10 µM unless noted

SMILES strings stand for the structures. This is part of a sample that, as a whole, favours compounds with a hit. Of some 83,000 tested, about 20% had one in any assay.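 Step 1: grow cells in 96-well plates. Step 2: add test compound at a single concentration. Step 3: incubate 48 h. Step 4: record percent growth.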 Values without a mark were called inactive. The source made the active and inactive calls. How the source made its calls: active means growth percent below 10; inactive means the rest.

Consider `O=C(CN1C(=O)S/C(=C\C(Cl)=C\c2ccccc2)C1=O)NC1CCS(=O)(=O)C1` (stereo not given), for which the growth is 74.3% in the experiment on NCI-H23 lung; 77.3% in the experiment with NCI-H226 lung; 95.7% in the experiment with NCI-H322M lung; 99.7% with HOP-62 NSCLC; 94.2% with NCI-H460 lung; 80.4% with HOP-92 NSCLC. In addition, the growth with NCI-H522 lung is 34.2%; in the experiment with A549/ATCC NSCLC, 94.3%; in the experiment with 786-0 renal, 78.7%; in the experiment with COLO 205 colon it was 59%; in the experiment on DU-145 prostate, 82.8%; in the experiment with K-562 leukemia, 15.3%. For the same compound, the growth in the experiment on MALME-3M melanoma is 84.9%; in the experiment on MDA-MB-231 breast it was 77%; with RXF 393 renal, 26.7%; in the experiment with SF-268 CNS, 94.4%; with SF-295 CNS it was 85.3%; in the experiment with SF-539 CNS, 56.8%. Moreover, the growth was 81.8% in the experiment with UACC-257 melanoma and 64% with M14 melanoma.
Regarding `S=c1ccnc[nH]1`, the growth in the experiment with NCI-H23 lung is 103%; with NCI-H226 lung, 107%; with NCI-H322M lung, 114%; in the experiment with HOP-62 NSCLC it was 109%; in the experiment on NCI-H460 lung, 105%; with HOP-92 NSCLC, 76.2%. The growth in the experiment on NCI-H522 lung is 65.8%; in the experiment with A549/ATCC NSCLC, 98.2%; in the experiment with 786-0 renal, 89.7%; in the experiment on COLO 205 colon it was 102%; with DU-145 prostate it was 116%; with K-562 leukemia it was 113%. Further, the growth in the experiment on MALME-3M melanoma is 123%; with MDA-MB-231 breast it was 115%; in the experiment with RXF 393 renal, 128%; in the experiment with SF-268 CNS, 113%; with SF-295 CNS it was 115%; in the experiment on SF-539 CNS, 100%. Besides, the growth is 105% with UACC-257 melanoma and 96.6% in the experiment on M14 melanoma.
In the case of `COc1ccc(-c2nc3ccc(C)cc3c3c2c(=O)n(C)c(=O)n3C)cc1OC`, the growth in the experiment on NCI-H23 lung is 98.8%; in the experiment with NCI-H226 lung it was 108%; in the experiment on NCI-H322M lung, 118%; in the experiment with HOP-62 NSCLC, 112%; in the experiment on NCI-H460 lung, 112%; with HOP-92 NSCLC, 99.2%. The growth with NCI-H522 lung was 107%; with A549/ATCC NSCLC it was 89.9%; with 786-0 renal it was 103%; with COLO 205 colon, 109%; in the experiment with DU-145 prostate, 108%; in the experiment on K-562 leukemia, 107%. Moreover, the growth in the experiment with MALME-3M melanoma was 111%; in the experiment with MDA-MB-231 breast, 102%; in the experiment with RXF 393 renal it was 99.2%; in the experiment on SF-268 CNS, 100%; in the experiment on SF-295 CNS, 91.3%; in the experiment with SF-539 CNS, 108%. For the same compound, the growth in the experiment on UACC-257 melanoma was 114%; in the experiment on M14 melanoma it was 109%.
With `CCOC(=O)c1c(C)nc2c(c1N)C(=O)C(=O)N2Cc1ccc(OC)cc1`, the growth is 59.6% in the experiment on NCI-H23 lung; 90.8% in the experiment on NCI-H226 lung; 99.5% with NCI-H322M lung; 40.1% with HOP-62 NSCLC; 101% in the experiment with NCI-H460 lung; 39.6% with HOP-92 NSCLC. Moreover, the growth is 41.3% in the experiment with NCI-H522 lung; 88% in the experiment with A549/ATCC NSCLC; 39.7% in the experiment with 786-0 renal; 123% in the experiment on COLO 205 colon; 84.7% in the experiment on DU-145 prostate; 28.8% in the experiment on K-562 leukemia. In addition, the growth was 58.7% in the experiment with MALME-3M melanoma; 79.7% in the experiment on MDA-MB-231 breast; 87.9% with RXF 393 renal; 64.7% with SF-268 CNS; 74.3% in the experiment with SF-295 CNS; 45.5% in the experiment on SF-539 CNS. Further, the growth is 76.2% with UACC-257 melanoma and 68.8% with M14 melanoma.
On to `N#Cc1c(-c2ccc(Cl)cc2)nc(NN=Cc2ccc[nH]2)nc1N1CCOCC1`, for which the growth in the experiment with NCI-H23 lung was 92.4%; with NCI-H226 lung, 61.8%; with NCI-H322M lung it was 95.4%; in the experiment with HOP-62 NSCLC it was 41.6%; in the experiment with NCI-H460 lung, 36.7%; in the experiment on HOP-92 NSCLC, 68.9%. Also, the growth in the experiment on NCI-H522 lung is 8.32% (active); in the experiment with A549/ATCC NSCLC, 54.4%; with 786-0 renal it was 23.9%; with COLO 205 colon it was 81.6%; with DU-145 prostate, 84.2%; in the experiment with K-562 leukemia, 44.2%. Also, the growth in the experiment with MALME-3M melanoma is 88.9%; in the experiment with MDA-MB-231 breast, 79.7%; with RXF 393 renal, 63.1%; in the experiment on SF-268 CNS, 46.2%; in the experiment on SF-295 CNS it was 58.4%; in the experiment with SF-539 CNS, 33.4%. The growth in the experiment with UACC-257 melanoma was 101%; in the experiment on M14 melanoma, 105%.
`COc1cc(C[C@H]2COc3cc(O)cc(O)c3C2=O)ccc1O`: the growth with NCI-H23 lung is 49.8%; in the experiment with NCI-H226 lung, 101%; with NCI-H322M lung, 69.7%; with HOP-62 NSCLC, 35.4%; in the experiment on NCI-H460 lung, 18.6%; in the experiment with HOP-92 NSCLC, 30.9%. Further, the growth in the experiment on NCI-H522 lung is 17.2%; in the experiment on A549/ATCC NSCLC it was 46%; in the experiment on 786-0 renal, 25.6%; in the experiment with COLO 205 colon it was 106%; with DU-145 prostate, 43.1%; in the experiment with K-562 leukemia, 9.86% (active). Also, the growth was 62% in the experiment with MALME-3M melanoma; 55.3% in the experiment on MDA-MB-231 breast; 34.7% in the experiment with RXF 393 renal; 47.2% in the experiment with SF-268 CNS; 54.5% in the experiment on SF-295 CNS; 3.27% (active) in the experiment on SF-539 CNS. The growth with UACC-257 melanoma was 35.8%; in the experiment on M14 melanoma it was 9.16% (active).
As for `CCOC(=O)C1=C(CC(O)c2ccc(OC)cc2OC)NC(=O)NC1c1ccccc1` (stereo not given), the growth is 103% in the experiment with NCI-H23 lung; 100% with NCI-H226 lung; 104% in the experiment with NCI-H322M lung; 97.8% with HOP-62 NSCLC; 113% in the experiment on NCI-H460 lung; 82.5% with HOP-92 NSCLC. For the same compound, the growth was 98.5% with NCI-H522 lung; 107% with A549/ATCC NSCLC; 102% in the experiment with 786-0 renal; 126% with COLO 205 colon; 110% in the experiment with DU-145 prostate; 56.1% in the experiment with K-562 leukemia. Also, the growth with MALME-3M melanoma is 93.8%; with MDA-MB-231 breast, 99.4%; with RXF 393 renal it was 120%; in the experiment on SF-268 CNS it was 109%; in the experiment on SF-295 CNS, 109%; with SF-539 CNS it was 95.1%. Also, the growth in the experiment with UACC-257 melanoma was 102%; with M14 melanoma, 109%.
